# The supplement of paper PMC10338343
# ± gives the standard deviation. Over roughly 3,700 sequences, “pre-steady-state target cleavage rate” has its median near 0.02; the highest 2% begin near 0.23. For the sample, the highest values were picked, then their nearest neighbours and some sequences at random.
# System: MILI (PIWIL2) piRISC loaded with Kctd7 piRNA (26 nt)
# Assay: pre-steady-state target cleavage rate (min^-1); MIWI and MILI are mouse PIWI proteins and EfPiwi is from a freshwater sponge; tags in brackets are library labels; higher = faster piRNA-guided slicing of the target
# Settings: guide: Kctd7 piRNA 5'p-UGUUAAUCUCUCAGAGAAGGUGACAG; auxiliary factor: 500 nM mouse GTSF1
# Procedure: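 Cleave-'n-Seq: a library of target RNAs (target site embedded in constant flanks, ACAGCATTCCGCGTTAGTGATATCCG... 5' flank; DNA-blocked outside the site) at 0.1 nM was incubated with 1 nM active mouse MILI or MIWI piRISC (synthetic 5'-monophosphorylated piRNA guide) with or without 500 nM mouse GTSF1 at 33 °C for 1 min to 16 h. Uncleaved targets were sequenced and normalised to non-target controls, and the pooled three trials were fitted to a burst-and-steady-state model to give the pre-steady-state cleavage rate (min^-1; k3 is constrained to at most 1e-4). Sequence is the target site only; target names encode pairing extent (gX:gY) and contiguous / 1-mismatch / 2-mismatch / bulge geometry. Fits with R² ≤ 0 are excluded.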
row,Sequence,pre-steady-state target cleavage rate
1,UAGUGACAGACCGUCUCUGAGAGAUUAACA,0.0355 ± 0.0065
2,UAGUGACAGUGGAACUCUGAGAGUUAAACA,< 0.0001
3,UAGUGUGUCACCUUCUGUGUGAGAUUAACA,0.0302 ± 0.004
4,UAGUGAGUCACCUUCUCUGAGAGAUAAAGA,0.00919 ± 0.0072
5,UAGUGUGUCACCUUCUCUGAAAGAUUAACA,0.0569 ± 0.011
6,UAGUCUGUCACCUUCUCUGAGAGAUUACACA,0.153 ± 0.022
7,UAGUGAGUCACCUUCUUUGAGAGAUUAACA,0.334 ± 0.029
8,UAGUGAGUCACCCUUCUCUGAGAGAUUAACA,0.19 ± 0.02
9,UAGUGACAGACGCUUCUCUGAGAGAUUAACA,0.0399 ± 0.0079
10,UAGUCUGUCACCUUCUCUGAGAGAUAACA,0.0928 ± 0.025
11,UAGUGAGUCUCCUUCACUGAGAGAUUAACA,0.166 ± 0.016
12,UAGUGACACUCCUUCUCUGAGUGAUUAACA,0.00415 ± 0.0032
13,UAGUGAGUCAGCUUCUCUGAGAGAUUUACA,0.1 ± 0.018
14,UAGUGUGUCACCUUCUCUGAGAGUUUUACA,0.14 ± 0.046
15,UAGUGAGUCACCUUCUCUGACAGUUUAACA,0.0134 ± 0.0052
16,UAGUCUGUCACCUUCUUCUGAGAGAUUAACA,0.0864 ± 0.021
17,UAGUGACACACCUUCUCUGAGAGAUUUUCA,0.064 ± 0.02
18,UAGUGAGUCACCUUCUCUGAGAGUUAAACA,0.297 ± 0.086
19,UAGUGAGUCACCUUCUCUGAGAGAUUACCA,0.251 ± 0.05
20,UAGUCUGUCUCCUUCUCUGAGAGAUUAAGA,0.054 ± 0.012
21,UAGUGACACACCUUCUGAGAGAGAUUAUGA,0.0134 ± 0.0078
22,UAGUGAGUACCUUCUCUGAGAGAUUAACA,0.113 ± 0.014
23,UAGUGACACACCUUCUCUGAGAGAUAUUCA,0.0197 ± 0.0083
24,UAGUGACAGAACCUUCUCUGAGAGAUUAACA,0.0771 ± 0.01
25,UAGUCUGUCACCUCUCUGAGAGAUUAACA,0.208 ± 0.018

row,Sequence,pre-steady-state target cleavage rate
1,UAGUGACUCACCUUCUCUGAGAGAUUAAAA,0.0677 ± 0.02
2,UAGUCUGUCACCCUCUCUGAGAGAUUAACA,0.238 ± 0.018
3,UAGUGAGUCACCUUCUCUGAGAGAUUAAUCA,0.292 ± 0.053
4,UAGUCUGUCACCUUCUUGAGAGAUUAACA,0.07 ± 0.023
5,UAGUGUGUGACCUUGUCUGAGAGAUUAACA,0.0744 ± 0.014
6,UAGUGACUCACCUUCUCUGAGGGAUUAACA,0.0864 ± 0.011
7,UAGUGAGUCACCUUCUCUGAGAAAUUAACA,0.132 ± 0.027
8,UAGUGUGUCACCUUCUCUCUGAGAUUAACA,0.0138 ± 0.004
9,UAGUCUGUCACCUUCUCUGAGAGUUUUACA,0.171 ± 0.054
10,UAGUCUGUCACCUUCUCUGAGAGACUUAACA,0.145 ± 0.024
11,UAGUGUGUCACCUUCUCUGAGAGAUUAAA,0.234 ± 0.064
12,UAGUCUGUCACCUUCUCUGAGAGUUAACA,0.278 ± 0.082
13,UAGUGACAGACCUUCUGUGAGAGAUUAACA,0.087 ± 0.012
14,UAGUGACAGUCCUUCUAUGAGAGAUUAACA,0.0377 ± 0.013
15,UAGUGACUCACCUUCUCUGAGAGAUUCAACA,0.221 ± 0.035
16,UAGUGAGUCACCUUCUCUGAGAGAUAAACA,0.249 ± 0.052
17,UAGUCUUCACCUUCUCUGAGAGAUUAACA,0.213 ± 0.019
18,UAGUGACAGUGGAACACUGAGACAUUAACA,< 0.0001
19,UAGUCUGUCACCUUCUCUGAGAGAUUCACA,0.265 ± 0.059
20,UAGUGAGUCACCUUCUCUGAGAGUAAAACA,0.14 ± 0.045
21,UAGUGACUCACGUUCUCUGAGAGAUUUACA,0.0554 ± 0.015
22,UAGUGACAGACCUUCUCUGAGAAAUUAACA,0.0522 ± 0.015
23,UAGUGAGUCACCUUCUCUGAGAGAUAUAACA,0.347 ± 0.046
24,UAGUGUGACACCAUCUCUGAGAGAUUAACA,0.137 ± 0.011
25,UAGUCUGUCACCUUCUCUGAGAGAUUAAUCA,0.258 ± 0.041

row,Sequence,pre-steady-state target cleavage rate
1,UAGUGACAGUGGAAGUCUGAGAGUUAAACA,< 0.0001
2,UAGUCUGUCACCUUCUCUGAGAGAUAAACA,0.132 ± 0.022
3,UAGUGAGUCACCUUCUCGAGAGAUUAACA,0.0598 ± 0.015
4,UAGUCUGUCACCUUCUCUGAGAGAUUUUCA,0.12 ± 0.031
5,UAGUGACAGUCCUUCUCUGAGAGUAAUUGA [g8:g20:cont:t1A],< 0.0001
6,UAGUGAGUCACCUUCUCUGAGAGAUUAACC [g2:g24:cont:t1C],0.192 ± 0.018
7,UAGUCUGUCACCUUCUCUGAGAAAUUAACA,0.143 ± 0.018
8,UAGUGAGUCCCCUUCUCUGAGAGAUUAACA,0.214 ± 0.021
9,UAGUCUGUCACCUUCUCUGAGAGAAUUAACA,0.32 ± 0.051
10,UAGUGUGUCACCUUCUCUGAGAGAUUCACA,0.239 ± 0.049
11,UAGUGUGUCACCGUCUCUGAGAGAUUAACA,0.113 ± 0.012
12,UAGUGAGUCACCUUCCUGAGAGAUUAACA,0.119 ± 0.038
13,UAGUCACACACCUUCUCUGAGAGAUUAACA,0.168 ± 0.011
14,UAGUCUGUCACCUCUCUCUGAGAGAUUAACA,0.164 ± 0.015
15,UAGUCUGUCACCUUCUGUGAGAGUUUAACA,0.0702 ± 0.016
16,UAGUCUGUCACCUUCUCUGAGAGAGUAACA,0.245 ± 0.033
17,UAGUGAGUCACCUUCUCUGAGAGAGUUAACA,0.257 ± 0.044
18,UAGUGUCAGACCUUCUCUGAGAGAUUAACA,0.108 ± 0.012
19,UAGUGAGUCACCUUCUCUGAGAGAAAAACA,0.0915 ± 0.023
20,UAGUCCUGUCACCUUCUCUGAGAGAUUAACA,0.275 ± 0.026
21,UAGUGUGUCACCUUCUCUGAGAGAUAACA,0.0605 ± 0.02
22,UAGUGACACACCUUGUCUGAGACAUUAACA,0.0978 ± 0.026
23,UAGUCUGUCACCUUCUCUGUGAGUUUAACA,0.0314 ± 0.0059
